In the library only some 8% were active in any assay of this set; here they are far more common.
SW480 rerep = inducers of DNA re-replication in SW480 colon cancer cells | SW480 DNA re-replication, Hoechst DNA content imaging, 48 h | actives 1.8% (n = 340,000) | Potency, µM (doses to about 46.1 µM), usual class: activators | AID 624297; note: nearly all actives have a fitted effect of over 55% in size
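250 cells/well; 23 nL cpd via pin tool; 48 hr, 37 C, 5% CO2; Hoechst 40 min; imager read of total nuclear intensity, ex 405/em 500-530 nm.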
HT1080NT lethal = kills 2HG-producing HT-1080-NT fibrosarcoma cells; AID 686970; Potency, µM (top dose mostly 46.1 µM), most hits filed as cytotoxic; HT-1080-NT fibrosarcoma viability, CellTiter-Glo ATP luminescence, 48 h; actives 1.6% (n = 360,000);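 note: NT is the 2HG producing partner of a matched IDH1 knockdown line; nearly all actives have a fitted effect of over 55% in size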
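Fibrosarcoma NT cells, 750 per well in 5% FBS RPMI, were exposed to compound for 48 hours. Viability: CellTiter-Glo luminescence.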
KB-V1 MDR tox = kills drug-selected multidrug resistant KB-V1 cells; KB-V1 MDR cells viability, CellTiter-Glo, 72 h; Potency, µM (titrated, usually from 46.1 µM), hits mostly cytotoxic; actives 3.4% (n = 400,000); note: nearly all actives have a fitted effect of over 60% in size
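Cytotoxicity toward P-gp-expressing KB-V1 cells was determined as loss of CellTiter-Glo luminescence after 72 h at 37 degrees C. Compounds were tested in quantitative HTS format across a concentration range, with curves fitted to normalized data.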
HT1080 IDH1KD tx = toxicity to HT-1080 IDH1 knockdown cells (counter line); Potency, µM (top dose mostly 46.1 µM), usual class: cytotoxic; HT-1080 IDH1 knockdown viability, ATP luminescence, 48 h; AID 686971; actives 2% (n = 360,000)
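CellTiter-Glo luminescence after 48 h compound exposure at 37 degrees C of IDH1-knockdown HT-1080 cells in 5% FBS RPMI. %Activity scaled between DMSO wells and cell-free media wells, with curves fitted and assigned curve classes.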
MCF10A rereplic = induces DNA re-replication in MCF 10a normal breast cells. MCF 10A DNA re-replication, Hoechst nuclear intensity, 48 h. Potency, µM (doses to about 46.1 µM), most hits filed as activators. actives 2.9% (n = 350,000); note: nearly all actives have a fitted effect of over 50% in size
KB-3-1 cytotox = kills parental KB-3-1 adenocarcinoma cells; KB-3-1 viability, CellTiter-Glo ATP luminescence, 72 h; Potency, µM (top dose mostly 46.1 µM), actives largely listed as cytotoxic; actives 1.4% (n = 400,000); note: nearly all actives have a fitted effect of over 60% in size
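Here the drug-naive KB-3-1 line serves as comparator for MDR sub-line selectivity; cells received compound titrations, 72 h at 37 °C, then CellTiter-Glo readout.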
A number is an active result; n = inactive; u = inconclusive; x = no result shown. Calls come from the whole dose curve; as a rule, active = well fitted curve in the direction sought with a large enough effect; inconclusive = small, poorly fitted or top-dose-only effect, or another doubt; inactive = no such curve, though single readings can be large; an effect the other way counts as inactive or inconclusive.

SMILES | SW480 rerep | HT1080NT lethal | KB-V1 MDR tox | HT1080 IDH1KD tx | MCF10A rereplic | KB-3-1 cytotox
O=[N+]([O-])c1ccc(Nc2ccccc2)c2nonc12 | n | n | n | n | n | n
Cc1ccc(Cc2c(-c3ccco3)nc3ccc(C)cn23)cc1 | x | n | n | n | x | n
Cn1cnc([N+](=O)[O-])c1Sc1nc2ccccc2[nH]1 | n | u | n | 18.4µM | u | n
COc1ccc(NC(=O)c2cccc3ccccc23)cc1 | u | n | u | u | 21µM | u
O=S(=O)(Nc1ccc(F)cc1F)c1ccc(Br)s1 | x | x | n | x | x | n
COc1ccc(-c2ccc(=O)n(CC(=O)NCCc3ccccc3)n2)cc1 | x | x | n | x | x | n
COc1ccccc1CN(C)C(=O)C(c1ccccc1)c1ccccc1 | u | u | 21µM | 16µM | u | u
COc1ccc(/C=C(/NC(=O)c2ccccc2)c2nc3ccccc3[nH]2)cc1OC | u | n | n | n | 20.6µM | n
Cc1ccn2c(c1)nc(=O)c1cc(S(=O)(=O)N3CCCCC3)c(Cl)cc12 | x | x | n | x | x | n
NS(=O)(=O)c1ccc(NN=C2CCN(Cc3ccccc3)CC2)c([N+](=O)[O-])c1 | n | n | n | n | n | n
O=C(NC(c1ccc(-c2ccccc2)cc1)c1cnccn1)C1CCN(CCCOc2ccccc2)CC1 (stereo not drawn) | x | u | n | 9.2µM | x | u
O=C1c2cccc3cccc(c23)N1Cc1cccc(F)c1 | u | n | n | n | 25.9µM | u
CC[N+](CC)(CC)c1ccc(/C=C/c2ccc3ccccc3n2)cc1 | x | x | n | x | x | 1.8µM
Cc1ccc(NC(=O)CSc2nc3ccccc3c3nc(CCc4c(C)n[nH]c4C)nn23)cc1F | 10.3µM | n | n | 7.94µM | 3.66µM | n
COC(=O)c1ccc(N2CCCCC2)c(NS(=O)(=O)c2ccc(C)cc2)c1 | n | n | u | n | n | n
Cc1cccc(OCC(=O)OCc2cc(=O)n3nc(C4CC4)sc3n2)c1 | x | x | u | x | x | n
Cc1[nH][nH]c(=O)c1C(c1ccc(-c2cccc(Cl)c2)o1)c1c(C)[nH][nH]c1=O | n | u | n | n | 18µM | n
CCN(CC)CCNC(=O)c1ccc(-c2nc(CS(=O)(=O)c3ccc(C)cc3)c(C)o2)cc1 | x | x | n | x | x | n
COCCNC(=S)NCCCNc1nc2cc3c(cc2cc1C#N)OCO3 | n | n | n | n | n | n
O=[N+]([O-])c1ccc(C=Nc2cccc3ccccc23)s1 | 6.5µM | n | u | 23µM | 21µM | u
COc1ccc(OC)c(CNC(=O)c2ccc(-c3nc(CSc4ccccc4)c(C)o3)cc2)c1 | x | x | n | x | x | n
CC(=O)Nc1ccc(NC(=O)CC(C)n2ccc(C)n2)cc1 (stereo not drawn) | x | x | u | x | x | n
COc1ccc(C(=O)CC(SCC(NC(C)=O)C(=O)O)c2ccc(Cl)cc2)cc1OC (stereo not drawn) | u | n | 13µM | n | n | n
COc1ccc(NC(=O)c2oc3ccccc3c2NC(=O)C(C)(C)C)cc1 | n | n | 9.2µM | u | n | n
O=S(=O)(CC(CN1CCCCC1)N1CCCCC1)c1ccc2ccccc2c1 (stereo not drawn) | u | u | u | u | u | 6.5µM
SMILES | SW480 rerep | HT1080NT lethal | KB-V1 MDR tox | HT1080 IDH1KD tx | MCF10A rereplic | KB-3-1 cytotox
COCCNC(=O)c1ccccc1NC(=O)c1nsc2ccccc12 | x | x | n | x | x | n
O=C(C(c1ccccc1)c1ccccc1)N1CCN(CCN2C(=O)c3cccc4cccc(c34)C2=O)CC1 | n | n | n | n | 15µM | n
COc1ccccc1C=Cc1ccnc2ccccc12 | n | n | u | n | u | u
Cc1nc(-c2cccnc2)sc1CCNS(=O)(=O)c1ccc(F)cc1 | x | x | u | x | x | n
CN(c1ccccc1)c1nc(-n2ccnc2)nc(-n2ccnc2)n1 | n | u | u | n | n | n
COc1ccc(NC(=O)Nc2c[nH]c(=O)[nH]c2=O)c(OC)c1 | x | x | n | x | x | n
CCc1cc(CC)c(/C=N/NC(N)=O)c(CC)c1 | n | n | n | n | n | n
